Molecules are shown by their SMILES. Records with an inconclusive call do not appear. Unmarked numbers belong to inactive results. Activity calls are given as the source filed them. Calls follow the shape of the dose curve; as a rule, active = well fitted inhibition curve with a large enough effect; inconclusive = small, poorly fitted or top-dose-only effect; inactive = no such curve, though single readings can be large or run the other way.
Potency is read from the fitted curve at half-maximal effect.

This experiment can be described thus: Confirmatory fluorescence-based thiol-reactive (MSTI) qHTS assay for identification of artifact compounds. Particulars: MSTI thiol-reactivity probe, 1 h; series mostly up to 39.2 µM; activity change, negative = inhibition: at the top concentration. An excerpt:
PI: Alexander Tropsha Ph.D. UNC Eshelman School of Pharmacy University of North Carolina, Chapel Hill, North Carolina Hits from high-throughput screening (HTS) of chemical libraries are often false positives due to their interference with the assay detection technology. In response to this problem, we generated the largest publicly available library of chemical liabilities and developed a free webtool to predict HTS artifacts, both of which are described herein. More specifically, we generated, curated, and integrated HTS datasets for thiol reactivity, redox activity, and luciferase (firefly and nano) activity. Using these curated datasets, we developed and validated several Quantitative Structure-Interference Relationship (QSIR) models to predict nuisance behavior. […] These models were employed for virtual profiling of the National Center for Advancing Translational Science's (NCATS) in-house library, and 256 compounds for each assay were selected for the experimental validation of nuisance behavior. The BA for these external predictions ranged from 58 to 78% for compounds within the applicability domains of the models. […] The models developed in this study, along with aggregation models previously developed by our group (SCAM Detective) were implemented in "Liability Predictor," an online tool which may be used as part of chemical library design or for triaging HTS hits. Both the models and the curated datasets are publicly available at https://liability.mml.unc.edu/.
PROTOCOL TABLE SEQUENCE No. (e.g., 1, 2, 3, etc.); PARAMETER (e.g., Cells, Incubation, Reagent, etc.); VALUE; DESCRIPTION. 1; Reagent; 4 uL; […]. 2; Compounds and control; 16 nL; Kalypsis pin tool (Wako USA) equipped with a 1536-well pin head. 3; Incubation; 1 hour. 4; Detection; Fluorescence, ViewLux microplate reader, 525 nm excitation, 598 nm emission. NOTES (numbers refer to Sequence numbers above) 1. Assays determining (E)-2-(4-mercaptostyryl)-1,3,3-trimethyl-3H-indol-1-ium (MSTI) reactivity were performed as previously described in the literature with modifications for the quick identification of compounds reacting with thiol. In brief, 4 uL of MSTI or positive control Acetyl-MSTI (final concentrations of 4 uM and 4 uM, respectively) in assay buffer (2% DMSO in 1X PBS pH 7.4) was dispensed into all wells of a 1536-well assay plate (solid-bottom black plate; Greiner Bio One, Monroe, NC). 2. A Wako Pin-tool (Wako Automation, Richmond, VA) was used to transfer 16 nL of compounds (consisting of 7-plates in qHTS format, final concentration range 18.3 nM to 114 uM) or control MLS001163887 (final concentration range 1.22 nM to 40 uM). 3. Plates were centrifuged (121xg, 15 seconds) and incubated for 1 hour at room temperature protected from light. 4. Samples were read for fluorescence (Ex/Em = 525(20)/598(25) nm) on a ViewLux CCD imager (PerkinElmer). Data were normalized to Acetyl-MSTI (0% activity) and MSTI (100% activity) and the resulting percent inhibition data were fitted to a 4-parameter Hill equation using NCATS in-house software.
With `CCOc1ccc(CCNC(=O)c2ccc3c(c2)nc2n3CCOC2)cc1OCC`, the “activity change, negative = inhibition” value was 109%.
With `CCOC(=O)C1CCN(c2nc3ccccc3nc2Cl)CC1`, the “activity change, negative = inhibition” value is 118%.
The same measure, in the same setting: as for `O=C(/C=C/c1ccc(O)cc1)OC[C@H]1O[C@@H](Oc2c(-c3ccc(O)cc3)oc3cc(O)cc(O)c3c2=O)[C@H](O)[C@@H](O)[C@@H]1O`, the figure is 5.52%; as for `Cc1ccc(OCc2nc3ccccc3n2Cc2ccccc2Cl)cc1`, -4.67%.
Still for that read-out and setting: the same measure for `Cc1ccc(OCCn2c(CCNC(=O)OC(C)(C)C)nc3ccccc32)cc1`: -2.7%; for `CCOC(=O)c1c(C)c(C(=O)NCc2ccc(Cl)cc2)c(C)n1CC`: 111%; for `Cc1ccc(-c2nc3scc(CCNS(=O)(=O)c4ccc(F)c(C)c4)n3n2)cc1`: 49.9%.
With `O=C(Nc1ccc2oc(-c3cccc4c(Br)cccc34)nc2c1)c1cccnc1`, the “activity change, negative = inhibition” value was 32.8% [at 78.4 µM].
Same read-out and setting: as for `O=C(CNC(=O)C(c1ccccc1)c1ccccc1)OCC(=O)c1ccc2ccccc2c1`, the figure is 122%; as for `Fc1ccc(-c2cc(-c3ccc(F)cc3)c3c(n2)-c2cc(F)ccc2OC3)cc1`, 153%; as for `O=C(CCn1c(=O)c2cccn2c2cccnc21)N1CCN(c2ccccc2F)CC1`, 79.7%.
`COc1ccccc1Cc1nc2ccccc2nc1SCC(=O)Nc1c(C)cccc1C`: the “activity change, negative = inhibition” value is 5.83%.
The same measure, in the same setting: the same measure for `COC(=O)c1ccc2nc(C)cc(Nc3ccc(O)cc3)c2c1`: -5.75%; for `O=C(O)c1ccccc1[N+](=O)[O-]`: 10.1%.
As for `Cc1ccccc1C(=O)Nc1cc(C)c(O)c(-c2nc3ccccc3o2)c1`, the “activity change, negative = inhibition” value is 86.6%.
With `O=c1cc(-c2cc(O)c(O)c(O)c2)oc2cc(O)cc(O)c12`, the Potency is 12200 nM (active).
On the same count and under the same terms, the same measure for `COc1ccc(-c2ccc(CCC(=O)O)n2-c2ccccc2O)cc1`: 4330 nM (active).
For `COc1ccc(NC(=O)c2ccco2)cc1NC(=O)c1ccccc1[N+](=O)[O-]`, the “activity change, negative = inhibition” value is -13.1%.
For `O=C(Nc1nc(-c2ccccc2)cs1)c1ccccc1[N+](=O)[O-]`, the Potency is 2440 nM (active).
For `O=C1c2ccccc2C(=O)c2c(O)c(O)cc(O)c21`, the Potency is 612 nM (active).
With `Cc1ccc(C)c(N2CCN(S(=O)(=O)c3cc(Br)cc4c3N(C(=O)C3CC3)CC4)CC2)c1`, the “activity change, negative = inhibition” value was 4.58%.
For the molecule `CCOC(=O)CN(Cc1ccccc1)C(C(=O)NC1CCCCC1)c1ccc(C)cc1` (stereo not given), the “activity change, negative = inhibition” value was -13.9%.
On the same count and under the same terms, as for `CCOc1ccccc1NC(=O)CSc1nc2c(oc3ccccc32)c(=O)n1-c1ccc(F)cc1`, the figure is 96.4%.
Regarding `CCc1ccc2c(O)c3c(cc2c1C(=O)OC)C(=O)c1c(O)ccc(O)c1C3=O`, the Potency is 386 nM (active).
As to `Cc1ccc(NS(=O)(=O)c2cc3c(cc2N2CCC2)NC(=O)CC3)cc1C`, the “activity change, negative = inhibition” value was 102%.
Same read-out and setting: the same measure for `CCCCn1c(-c2ccc(C)cc2)c(C)n2c3c(=O)n(C)c(=O)n(C)c3nc12`: -26%; for `COc1ccc(CNC(=O)CCc2c(C)nc3c4cccnc4nn3c2C)cc1`: 55%; for `COc1ccc(NC(=O)C(C)n2nc(-c3cc(C)ccc3C)c3c(c2=O)CCCC3)cc1` (stereo not given): 35.4%.
On to `COc1ccc(-c2coc3cc(O)ccc3c2=O)c(OC)c1O`, for which the “activity change, negative = inhibition” value is 1.63%.
Consider `COC(=O)[C@@H]1[C@H]2C[C@H]3c4[nH]c5cc(OC)ccc5c4CCN3C[C@@H]2C[C@@H](OC(=O)c2cc(OC)c(OC)c(OC)c2)[C@@H]1OC`, for which the Potency is 7910 nM (active).
Same read-out and setting: as for `COc1cc(O)c2c(c1)oc(=O)c1c3cc(O)c(O)cc3oc21`, the figure is 1090 nM (active).
On to `CCCC(N[C@@H](C)C(=O)N1[C@H](C(=O)O)C[C@@H]2CCCC[C@@H]21)C(=O)OCC` (stereo not given in full), for which the “activity change, negative = inhibition” value was -0.232%.
As for `C/C(=C\c1ccc2c(c1)OCO2)C1Nc2cccc3cccc(c23)N1`, the Potency is 3070 nM (active).
With `Cc1nn(C(=O)COc2ccccc2Br)c(C)c1Sc1ccccc1`, the “activity change, negative = inhibition” value is 72.4%.
Same read-out and setting: as for `CC[C@H]1OC(=O)[C@H](C)[C@@H](O[C@H]2C[C@@](C)(OC)[C@@H](O)[C@H](C)O2)[C@H](C)[C@@H](O[C@@H]2O[C@H](C)C[C@H](N(C)C)[C@H]2O)[C@](C)(O)C[C@@H](C)C(=O)[C@H](C)[C@@H](O)[C@]1(C)O`, the figure is 30.9%.
With `COc1ccc([C@H]2C[C@H](O)[C@@H](n3cc(C4CC4)nn3)CN2C(=O)c2cccs2)cc1`, the “activity change, negative = inhibition” value was 92.5%.
Still for that read-out and setting: the same measure for `O=C(O)c1c(O)c(O)cc2ccccc12`: -23.5%; for `O=C(NCCSc1c(-c2ccc(Br)cc2)[nH]c2ccccc12)c1ccc(S(=O)(=O)N2CCOCC2)cc1`: 248%.
Same read-out and setting: as for `Ic1ccc(Nc2nc(NCCN3CCOCC3)nc(N3CCOCC3)n2)cc1`, the figure is 94.8%; as for `O=C(NCCc1ccccc1)C1CCC(CNS(=O)(=O)c2ccccc2)CC1` (stereo not given), 139%.

The record behind these values is PubChem BioAssay AID1845226 (National Center for Advancing Translational Sciences (NCATS), 2023).
